This is part of a sample that, as a whole, favours compounds with a hit. Of some 83,000 tested, about 20% had one in any assay.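 A percent growth of 40 corresponds to 60% growth inhibition; 0 means no net growth; -100 means all cells died. Active threshold: below 10.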 Unmarked numbers belong to inactive results. Activity calls are given as the source filed them.

This note sets out measurements from PubChem BioAssay (NCI).

Holding throughout (test): NCI-60 one-dose screen, 48 h (100 = growth as untreated, 0 = no growth, -100 = all killed)
What all share (conditions): 10 µM

For test [1], the system named is DU-145 prostate.
The subject of test [2] is K-562 leukemia.
In test [3] the test system is MALME-3M melanoma.
In test [4] the test system is MDA-MB-231 breast.
The test system of test [5] is SF-268 CNS.
In test [6] the test system is SF-295 CNS.
The test system of test [7] is SF-539 CNS.
Test [8] has as its system UACC-257 melanoma.
In test [9] the test system is M14 melanoma.

Consider `COc1ccc(CN2[C@@H](C(=O)NCc3ccc(C(=O)NO)cc3)Cc3c([nH]c4ccccc34)[C@@H]2C)cc1`, for which the growth is 18.6% in test [1]; 12% in test [2]; 0.926% (active) in [3]; 13% in test [4]; 24.8% in test [5]; 6.57% (active) in test [6]. In addition, the growth is 17.2% in test [7], 32.1% in test [8] and 23.3% in test [9].

As for `CCCn1c(O)c(N=Nc2nc(-c3cc4ccccc4oc3=O)cs2)c2cc(Br)ccc21`, the growth in [1] was 101%; in test [2], 110%; in test [3] it was 88%; in test [4], 89.2%; in [5], 89.8%; in [6], 85.3%. Also, the results for the growth in test [7], in [8] and in [9] were 85%, 107% and 97.6%, respectively.

As for `CC1(c2ccccc2)NC(=O)N(CC(=O)Nc2ccc(C(=O)/C=C/c3ccc(Br)cc3)cc2)C1=O` (stereo unspecified), the growth in test [1] is 59.8%; in test [2], 14.5%; in [3] it was 72.9%; in test [4], 54.3%; in [5], 30.9%; in [6], 37%. Also, the growth was 39.9% in test [7], 48.4% in test [8] and 23.3% in test [9].

As for `COc1ccc(/C=C/C(=O)c2ccc(N3CCN(C)CC3)cc2)c(C(F)(F)F)c1`, the growth is 41.3% in test [1]; 2.66% (active) in test [2]; 45.2% in [3]; 37.4% in [4]; 70.8% in [5]; 18.4% in test [6]. For the same compound, the growth in test [7] was 14.6%; in test [8], 63.3%; in test [9], 38.3%.

In the case of `COc1ccc2ncc(C#Cc3cncc(C(=O)Nc4ccc(CN5CCN(C)CC5)c(C(F)(F)F)c4)c3)n2n1`, the growth in [1] is -100% (active); in [2] it was -9.3% (active); in [3], -93.6% (active); in test [4] it was -95.8% (active); in test [5], -64.5% (active); in test [6], -97.5% (active). The growth was -100% (active) in test [7], -62.2% (active) in test [8] and -80.2% (active) in [9].

`CN1C(=O)N(C)C2SC(N/N=C/c3ccc(F)cc3)=NC21` (stereo unspecified): the growth was 76.3% in test [1]; 15% in test [2]; 40.1% in test [3]; 38.7% in [4]; 52.1% in test [5]; 30.8% in test [6]. The figures for the growth in test [7], in test [8] and in [9] were 29.3%, 67.7% and 23.8%, respectively.

For the compound `CC(=O)c1cc(C(=O)N2c3ccccc3Sc3ccccc32)n2ccc(C)cc12`, the growth is 56.6% in test [1]; 18.7% in [2]; 53.9% in [3]; 46.4% in [4]; 49.4% in test [5]; 36.5% in test [6]. Also, the figures for the growth in [7], in test [8] and in [9] were 32.7%, 31.6% and 36.1%, respectively.

For the compound `Nc1nc(Nc2ccc(Cl)cc2)n(Cc2cccc(Br)c2)n1`, the growth in [1] was 12.1%; in [2] it was 7.99% (active); in test [3], -53.2% (active); in test [4], -68.7% (active); in test [5], -27.4% (active); in test [6] it was -63.2% (active). Moreover, the growth in test [7] was -86.6% (active); in test [8], -15.6% (active); in [9], -48.8% (active).

For `CC1(c2ccccc2)NC(=O)N(CC(=O)Nc2ccc(C(=O)/C=C/C=C/c3ccccc3)cc2)C1=O` (stereo unspecified), the growth is 61.3% in test [1]; 14.8% in test [2]; 81.3% in [3]; 63.1% in test [4]; 57.1% in [5]; 5.15% (active) in test [6]. Besides, the growth in test [7] is 20.5%; in [8], 63.6%; in test [9], 59.3%.

For `CCOc1ccc(Nc2nc3ccccc3nc2Nc2ccc(OCC)cc2)cc1`, the growth was 45.1% in test [1]; 30.2% in test [2]; 83.7% in [3]; 67.7% in test [4]; 40% in [5]; 43.3% in [6]. For the same compound, the growth is 80.8% in [7], 75% in test [8] and 37.6% in test [9].

Turning to `COc1cc(/C=C/C(=O)c2ccc(F)cc2)ccc1Oc1nc(Nc2ccc(F)cc2)nc(N(C)C)n1`, the growth in test [1] is 78.4%; in [2], 25.7%; in test [3], 84.4%; in test [4], 59.4%; in [5], 54.8%; in test [6], 53.1%. The growth in [7] is 77.5%; in test [8], 47.7%; in test [9], 68.6%.

As for `CCCCSc1nc(Nc2ccc(/C(C)=N/NC(N)=S)cc2)c(C#N)c(-c2ccccc2)n1`, the growth was 36.2% in test [1]; 33% in [2]; 35.2% in test [3]; 18.3% in [4]; 67% in test [5]; 24.7% in [6]. In addition, the growth was 19.3% in test [7], 90.3% in test [8] and 76.6% in [9].

Take `O=C(CSc1nnc(-c2c[nH]c3ccccc23)n1-c1ccccc1)c1ccc(Cl)cc1`: the growth in test [1] is 88.4%; in test [2] it was 69%; in test [3], 64%; in test [4] it was 51.7%; in [5] it was 69.4%; in test [6], 55%. The growth in test [7] was 49.5%; in [8] it was 72.3%; in test [9], 80.6%.

On to `COc1ccc(-c2nc(Nc3ccccc3S(N)(=O)=O)c3ccccc3n2)cc1`, for which the growth in test [1] is 7.82% (active); in test [2], 34.1%; in [3], -7.51% (active); in test [4], -33.6% (active); in [5], 22.5%; in [6], 61.3%. The growth in test [7] was -4.27% (active); in [8], 91.2%; in test [9] it was 75.8%.
